Data as given in the supplement of paper PMC3545927.
The list shows a part of the results. The hit rate among all sequences tested is not known here.

Target: furin, P09958
Assay: furin cleavage Z-score vs untreated control; higher = more cleavage, active = 3.5 or more, inactive = 1 or less, 8 variable residues between constant flanks
Procedure: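 Multiplexed peptide-cDNA fusion cleavage assay. 8-mer variable peptides flanked by constant Cys-Ala (N-term) and Ala-Gly-Asn-Ala-Ser-Ala-Ser-Ala (C-term) and conjugated to a cDNA oligonucleotide were bead-immobilised via the N-terminus. They were treated with purified furin at a 1:10 enzyme:substrate ratio in 50 mM HEPES pH 7.5, 1 mM CaCl2, 100 mM NaCl for 7.5, 15 or 30 min. Released cDNA was counted by next-generation sequencing, and log counts versus no-furin controls were lowess-adjusted and converted to robust Z-scores.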

Chain of furin, P09958 (P09958 whole entry): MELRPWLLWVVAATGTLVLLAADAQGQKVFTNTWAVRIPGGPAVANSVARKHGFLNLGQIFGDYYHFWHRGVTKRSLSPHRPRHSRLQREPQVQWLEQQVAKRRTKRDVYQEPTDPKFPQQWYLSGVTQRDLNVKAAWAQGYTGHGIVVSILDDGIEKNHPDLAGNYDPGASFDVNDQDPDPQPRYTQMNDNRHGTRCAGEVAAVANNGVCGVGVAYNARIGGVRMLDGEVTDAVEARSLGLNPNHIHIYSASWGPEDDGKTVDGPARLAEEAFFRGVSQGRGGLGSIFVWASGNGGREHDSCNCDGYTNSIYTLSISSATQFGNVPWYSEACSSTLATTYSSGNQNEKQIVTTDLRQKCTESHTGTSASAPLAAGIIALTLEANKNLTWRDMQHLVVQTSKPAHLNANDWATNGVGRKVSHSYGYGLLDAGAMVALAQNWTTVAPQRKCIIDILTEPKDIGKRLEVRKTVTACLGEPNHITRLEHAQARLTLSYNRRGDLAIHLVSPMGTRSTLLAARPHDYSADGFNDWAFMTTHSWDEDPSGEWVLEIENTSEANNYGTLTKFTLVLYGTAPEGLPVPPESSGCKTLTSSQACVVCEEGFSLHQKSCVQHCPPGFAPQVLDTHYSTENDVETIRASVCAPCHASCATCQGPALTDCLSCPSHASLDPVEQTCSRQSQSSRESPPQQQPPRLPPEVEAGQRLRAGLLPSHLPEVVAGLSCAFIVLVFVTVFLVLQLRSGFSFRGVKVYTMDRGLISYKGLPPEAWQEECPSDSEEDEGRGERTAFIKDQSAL

Sequence	furin cleavage Z-score (7.5 min)	furin cleavage Z-score (15 min)	furin cleavage Z-score (30 min)
CADSGRKTRSAGNASASA [FS-760]	9.82 (active)	12.7 (active)	9.11 (active)
CARHMRMTRSAGNASASA [FS-857]	13.4 (active)	13.6 (active)	9.7 (active)
CARFWRKTRSAGNASASA [FS-1396]	13 (active)	13.8 (active)	10.1 (active)
CARHLIFCHSAGNASASA [HC855]	-0.853 (inactive)	0.266 (inactive)	0.481 (inactive)
CARMWRKTRSAGNASASA [FS-955]	13.5 (active)	13.7 (active)	10.7 (active)
CADSGRAYLPAGNASASA [FS-2629]	-0.794 (inactive)	-0.681 (inactive)	-1.79 (inactive)
CARIVGPRTCAGNASASA [HC1183]	0.967 (inactive)	-0.921 (inactive)	-0.233 (inactive)
CAYVPCHRPSAGNASASA [HC2309]	1.57	-0.807 (inactive)	0.069 (inactive)
CAPQAILDMIAGNASASA [HC331]	-0.162 (inactive)	-2.41 (inactive)	-1.52 (inactive)
CAKWVPGAVYAGNASASA [HC551]	-1.17 (inactive)	-1.76 (inactive)	-0.384 (inactive)
CAMEESSQHLAGNASASA [HC15]	0.403 (inactive)	2.52	1.06
CADQEVVTSTAGNASASA [HC2302]	-0.902 (inactive)	-1.54 (inactive)	-1.12 (inactive)
CAFQARLTRSAGNASASA [FS-158]	10.8 (active)	11.5 (active)	9.98 (active)
CARMWRKNRSAGNASASA [FS-954]	7.39 (active)	10 (active)	7.6 (active)
CAMPECSQHLAGNASASA [HC1699]	-0.692 (inactive)	-0.28 (inactive)	-0.904 (inactive)
CADQDLVGWPAGNASASA [HC713]	-0.0765 (inactive)	-0.565 (inactive)	0.238 (inactive)
CARSKRALKQAGNASASA [FS-2604]	8.45 (active)	11.8 (active)	8.31 (active)
CARTKRELENAGNASASA [FS-1935]	14.2 (active)	14.2 (active)	11.6 (active)
CARSKRAAPAAGNASASA [FS-2603]	11.1 (active)	9.91 (active)	8.19 (active)
CARSKKDFEAAGNASASA [FS-2458]	0.38 (inactive)	-0.117 (inactive)	-0.363 (inactive)
CAQAEAALENAGNASASA [HC532]	0.288 (inactive)	-0.4 (inactive)	-1.4 (inactive)
CARDKRALKQAGNASASA [FS-1690]	5.74 (active)	8.75 (active)	8.98 (active)
CAITRVESENAGNASASA [HC1281]	-1.51 (inactive)	-1.29 (inactive)	0.308 (inactive)
